# Data as given in the supplement of paper PMC4954754.
# ± gives the uncertainty stated by the source.
# Test system: HEK293T-Rex XBP1-RLuc
# Experiment: XBP1-RLuc splicing reporter activation, triplicate, relative to 500 nM thapsigargin (% of thapsigargin); higher = stronger IRE1/XBP1s reporter activation
# Details: 6.8 µM; 18 h; screen: confirmation
# Method: (§1)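 HEK293T-Rex cells stably expressing the ERSE-firefly luciferase (BiP promoter, ATF6-preferring) or XBP1-splicing Renilla luciferase (IRE1/XBP1s) reporter, 1536-well plates, compound at 6.8 µM for 18 hr at 37 °C; luminescence read […] and expressed as % activation = 100*(compound - median DMSO)/(median 500 nM thapsigargin - median DMSO). Primary screen was single-pass; confirmation screen in triplicate (mean ± SD).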
row,Structure (SMILES),XBP1-RLuc splicing reporter activation
1,O=C(c1ccccc1)c1c(O)ccc2c(C(=O)c3ccccc3)c(O)ccc12,15.8 ± 2.8
2,CCCCCOc1ccc(N/C(N)=N/c2nc(C)cc(C)n2)cc1,159 ± 6.3
3,COc1cccc(/C=N\NC(=O)c2n[nH]c3c2CCC3)c1,2.25 ± 1
4,O=C(N/N=C/c1ccc(O)c(O)c1)c1ccc(Br)cc1,20.9 ± 0.79
5,Cc1cc(C)nc(Nc2nc(-c3ccc(O)c(O)c3)cs2)n1,13.9 ± 9.7
6,COc1ccc2[nH]c3c(N4CCCCC4)ncnc3c2c1,4.28 ± 0.66
7,COc1ccc(/C=C(\C#N)c2nc(-c3ccco3)cs2)cc1O,4.32 ± 0.33
8,O=c1cc(-c2ccc(O)c(O)c2)oc2ccccc12,20.6 ± 1.5
9,C=CCNC(=O)c1cc(-c2cccs2)on1,7.78 ± 0.96
10,O=C(NC(c1ccccc1)c1ccccc1)c1csc(-c2cnccn2)n1,19 ± 0.61

# Test system: HEK293T-Rex ERSE-FLuc
# Experiment: ERSE-FLuc reporter activation, triplicate confirmation, relative to 500 nM thapsigargin (% of thapsigargin); higher = stronger ATF6/ERSE reporter activation
# Details: 6.8 µM; 18 h; screen: confirmation
# Method: as §1
row,Structure (SMILES),ERSE-FLuc reporter activation
1,O=C(c1ccccc1)c1c(O)ccc2c(C(=O)c3ccccc3)c(O)ccc12,39.3 ± 7.9
2,COc1ccccc1/C=N/Nc1nc(-c2ccccc2)cc(=O)[nH]1,25.2 ± 1.8
3,COc1ccc(-c2cnnc(N/N=C/c3ccc(O)c(O)c3)n2)cc1,35.9 ± 7.5
4,COc1ccc(-c2nn(-c3ccccc3)cc2/C=C/C(=O)O)cc1[N+](=O)[O-],31.7 ± 4.4
5,Cc1ccc(/C=N/NC(=O)c2cccc(F)c2)cc1,27.1 ± 7.8
6,CCOc1cccc(/C=C2\NC(=S)N(C)C2=O)c1O,26.2 ± 29
7,Nc1ccc2sc(-c3cc(Cl)c(N)c(Cl)c3)nc2c1,30.8 ± 2.4
8,COc1ccccc1-c1nnc(Nc2nc3c(OC)cccc3s2)o1,51 ± 10
9,Cc1ccc(O)c(NC(=O)c2cc(C3CC3)on2)c1,59.4 ± 7.7
10,Cc1ccccc1NC(=O)c1sc2nc(N)c(C#N)c(-c3ccc(C(C)C)cc3)c2c1N,36.7 ± 3.3
11,Fc1ccc(-c2nnc3ccc(N4CCN(c5ccccn5)CC4)nn23)cc1,34.3 ± 3.5
12,Cc1cc(C)nc(/N=C(\N)Nc2ccc(OCc3ccc(Cl)cc3)cc2)n1,59.7 ± 14
13,C(=N/Nc1nnc2c(n1)[nH]c1ccccc12)/c1c[nH]c2ccccc12,29.6 ± 8
14,OCCNc1nc(Nc2ccc(Cl)cc2)nc2ccccc12,67.9 ± 10
15,CCCCCOc1ccc(N/C(N)=N/c2nc(C)cc(C)n2)cc1,110 ± 12
16,COc1cccc(/C=N\NC(=O)c2n[nH]c3c2CCC3)c1,26.1 ± 2.5
17,Cc1ccc2c(N)c(C(=O)c3ccc4c(c3)OCO4)sc2n1,35.9 ± 4.3
18,Cc1ccc(O)c(NC(=O)c2cc(-c3ccco3)on2)c1,74.4 ± 8.9

row,Structure (SMILES),ERSE-FLuc reporter activation
1,O=C(Nc1ccc(O)cc1)c1ccc2ccccc2c1,28.3 ± 11
2,O=C(/C=C/c1ccccc1)Nc1ccc(Br)cn1,27.6 ± 6.8
3,O=C1N/C(=C/c2ccc(O)cc2)C(=O)N1c1cccc(Cl)c1,68.2 ± 5.7
4,Cc1ccc(O)c(-c2cc(C(F)(F)C(F)F)no2)c1,37.1 ± 3.1
5,CCCNC(=O)c1cc(-c2ccc(F)cc2)on1,42 ± 5.5
6,O=C(N/N=C/c1ccc(O)c(O)c1)c1ccc(Br)cc1,31.2 ± 2.8
7,CN(c1ccccc1)S(=O)(=O)c1cccc(C(=O)NCCc2ccc(O)c(O)c2)c1,44.7 ± 3.8
8,c1ccc2cc(-c3cnnc(N4CCOCC4)n3)ccc2c1,29 ± 8.7
9,COCCNC(=O)c1cc(-c2cccs2)on1,27.4 ± 2.4
10,Cc1cc(C)nc(Nc2nc(-c3ccc(O)c(O)c3)cs2)n1,47.4 ± 6.5
11,Cc1ccc2nc(/C(C#N)=C/c3ccc(O)c(O)c3)[nH]c2c1,38.9 ± 2.7
12,COc1ccc2[nH]c3c(N4CCCCC4)ncnc3c2c1,28.3 ± 2.6
13,COc1ccc(/C=C(\C#N)c2nc(-c3ccco3)cs2)cc1O,35.1 ± 3.9
14,O=c1cc(-c2ccc(O)c(O)c2)oc2ccccc12,42.2 ± 12
15,C=CCNC(=O)c1cc(-c2cccs2)on1,72.1 ± 6
16,COc1cccc(-c2cc(C(=O)Nc3cc(C)ccc3O)on2)c1,34.2 ± 8.4
17,O=C(NC(c1ccccc1)c1ccccc1)c1csc(-c2cnccn2)n1,30.5 ± 7.8
18,N#Cc1c(NC(=O)c2ccc3ncsc3c2)sc2c1CCC2,32.1 ± 2.5
